According to PubChem BioAssay AID1224921 (Broad Institute, 2016):
Hit rate of the full screen: of about 1,400 compounds, about 350 (25%) were called active. Another 2% or so got no clear call; they are omitted. The rule behind the calls is not given here. These entries were drawn from the full list. Measured potencies and affinities stand elsewhere.

Assay: inhibitors of Clostridioides difficile proliferation – 4-point retest, confirmation (AID 1224921);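 note: plate controls were DMSO wells for no effect and levofloxacin 16 µg/mL wells for full effect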
Conditions: Clostridioides difficile clinical isolate growth, OD600, 24 h, active compounds read low; at 30 µM unless noted

Max activity, inactive:
CCCN(C)C[C@H]1Oc2cc(C#CCC3CCCC3)ccc2S(=O)(=O)N([C@@H](C)CO)C[C@H]1C 28.1% [at 8 µM]
CCCN1C[C@H](C)[C@@H](OC)CN(C)C(=O)c2ccc(NC(=O)c3ccc(F)cc3)cc2OC[C@@H]1C -10.8% [at 1.95 µM]
CO[C@@H]1CN(C)C(=O)c2cc(NC(C)=O)ccc2OC[C@@H](C)N(Cc2nccs2)C[C@@H]1C 17.3%
O=C(C[C@@H]1C[C@H]2c3cc(NC(=O)NC4CCCC4)ccc3O[C@H]2[C@@H](CO)O1)NCc1ccccc1F -6.86% [at 1.95 µM]
CO[C@H]1CN(C)C(=O)c2ccc(NC(C)=O)cc2OC[C@H](C)N(C(=O)c2ccccc2F)C[C@@H]1C -11.1% [at 0.5 µM]
C[C@@H]1CN([C@H](C)CO)S(=O)(=O)c2ccc(/C=C/c3ccccc3)cc2O[C@@H]1CN(C)C(=O)Nc1cc(F)ccc1F 35.6%
CO[C@H]1CN(C)C(=O)c2cc(NC(=O)C3CCC3)ccc2OC[C@@H](C)N(Cc2ccc(F)cc2)C[C@@H]1C 29.4%
CCC(=O)N1C[C@@H](C)[C@H](OC)CN(C)C(=O)c2ccc(NC(=O)c3cc(C)on3)cc2OC[C@@H]1C -1.88% [at 1.95 µM]
C[C@@H](NC(=O)C[C@H]1C=C[C@@H](NC(=O)CN2CCOCC2)[C@H](CO)O1)c1ccccc1 -14.1% [at 8 µM]
CCC(=O)Nc1ccc2c(c1)C(=O)N(C)C[C@H](OC)[C@H](C)CN(C(=O)CN1CCOCC1)[C@@H](C)CO2 -5.93% [at 8 µM]
COc1cccc(NC(=O)N[C@H]2C=C[C@H](CC(=O)NCc3ccncn3)O[C@@H]2CO)c1 -9.51% [at 0.5 µM]
CCCC#Cc1ccc2c(c1)O[C@@H](CN(C)Cc1ccncc1)[C@@H](C)CN([C@H](C)CO)S2(=O)=O 33.3%
CO[C@H]1CN(C)C(=O)c2cc(NC(C)=O)ccc2OC[C@@H](C)N(CC2CCCCC2)C[C@H]1C -7.37% [at 1.95 µM]
O=C(N[C@H]1C=C[C@@H](CC(=O)N2CCc3ccccc3C2)O[C@H]1CO)C1CC1 -11.9% [at 1.95 µM]
Cc1ccc(-c2ccc3c(c2)O[C@H](CN(C)C(=O)NC(C)C)[C@H](C)CN([C@@H](C)CO)S3(=O)=O)cc1 20.5%
Cc1ccc(-c2ccc3c(c2)O[C@H](CN(C)Cc2ccncc2)[C@@H](C)CN([C@@H](C)CO)S3(=O)=O)cc1 32.6%
C/C=C/c1cnc2c(c1)C(=O)N([C@@H](C)CO)C[C@H](C)[C@H](CN(C)Cc1ccc(F)cc1)O2 9.72%
O=C(N[C@H]1C=C[C@@H](CC(=O)N2CCc3ccccc3C2)O[C@@H]1CO)C1CC1 -6.96%
CC(C)C#Cc1ccc2c(c1)O[C@@H](CN(C)Cc1cccnc1)[C@H](C)CN([C@H](C)CO)S2(=O)=O 36.4%
COc1ccc(-c2ccc([C@@H]3[C@H](C#N)N(C(=O)C4CCCC4)[C@H]3CO)cc2)cc1 -7.24% [at 1.95 µM]
C/C=C/c1cnc2c(c1)C(=O)N([C@H](C)CO)C[C@H](C)[C@H](CN(C)Cc1ccc(F)cc1)O2 14.8%
COc1cccc(-c2ccc3c(c2)O[C@H](CN(C)Cc2ccncc2)[C@@H](C)CN([C@@H](C)CO)S3(=O)=O)c1 21.8% [at 35 µM]
CO[C@H]1CN(C)C(=O)c2cc(NC(=O)c3cccc(F)c3)ccc2OC[C@@H](C)N(C(C)=O)C[C@H]1C 19% [at 8 µM]
CC(C)CC#Cc1ccc2c(c1)O[C@H](CN(C)Cc1cccnc1)[C@@H](C)CN([C@@H](C)CO)S2(=O)=O 39.7%
CO[C@H]1CN(C)C(=O)c2cc(NC(=O)Nc3cccc(F)c3)ccc2OC[C@@H](C)N(C)C[C@H]1C -11.4% [at 1.95 µM]
C[C@H](CO)N1C[C@H](C)[C@@H](CN(C)Cc2cccnc2)Oc2cc(C#CC3CCCCC3)ccc2S1(=O)=O 30.4%
O=C(C[C@H]1C[C@@H]2c3cc(NC(=O)Nc4ccc(F)cc4)ccc3O[C@@H]2[C@H](CO)O1)NC1CCCCC1 16%
CCCC(=O)Nc1ccc2c(c1)OC[C@@H](C)N(Cc1ccncc1)C[C@H](C)[C@H](OC)CN(C)C2=O 14.1%
O=C(C[C@@H]1C[C@H]2c3cc(NC(=O)Nc4ccc(C(F)(F)F)cc4)ccc3O[C@H]2[C@@H](CO)O1)NC1CCCCC1 -15.4% [at 1.95 µM]
CO[C@H]1CN(C)C(=O)c2cc(NC(=O)c3ccccc3)ccc2OC[C@H](C)N(C(=O)CN(C)C)C[C@H]1C -13% [at 1.95 µM]
CO[C@@H]1CN(C)C(=O)c2cc(NC(=O)c3cc(C)on3)ccc2OC[C@@H](C)N(C(C)=O)C[C@@H]1C -12.6% [at 1.95 µM]
O=C(C[C@H]1CC[C@H]2[C@@H](COC[C@H](O)CN2Cc2cc(F)ccc2F)O1)NCc1ccc(F)cc1 -6.27%
O=C(C[C@H]1CC[C@H]2[C@@H](COC[C@@H](O)CN2Cc2cc(F)ccc2F)O1)NCc1ccc(Cl)cc1 12.5%
C[C@H](CO)N1C[C@H](C)[C@H](CN(C)C)Oc2cc(-c3ccccc3F)ccc2S1(=O)=O -3.75% [at 1.95 µM]
COc1ccc(S(=O)(=O)Nc2cccc3c2O[C@@H](CN(C)S(=O)(=O)c2c(C)noc2C)[C@H](C)CN([C@H](C)CO)C3=O)cc1 14.4%
Cc1ccc(-c2ccc3c(c2)O[C@@H](CN(C)Cc2ccncc2)[C@@H](C)CN([C@@H](C)CO)S3(=O)=O)cc1 21.6%
CCC(=O)Nc1ccc2c(c1)OC[C@@H](C)N(CC1CCCCC1)C[C@H](C)[C@H](OC)CN(C)C2=O 11.5%
CC(C)[C@@H](C)NC(=O)N(C)C[C@@H]1OCc2ccccc2-c2ccccc2C(=O)N([C@@H](C)CO)C[C@H]1C 34.8%
CO[C@H]1CN(C)C(=O)c2ccc(NC(=O)C3CC3)cc2OC[C@@H](C)N(Cc2cncnc2)C[C@@H]1C -5.55%
COc1ccc(-c2ccc3n(c2=O)C[C@H]2[C@H](CO)[C@@H](C(=O)N4CCOCC4)[C@@H]3N2C)cc1 -4.95%
CC(C)CC#Cc1ccc2c(c1)O[C@H](CN(C)Cc1ccncc1)[C@H](C)CN([C@H](C)CO)S2(=O)=O 19.2% [at 8 µM]
C[C@H]1CN([C@@H](C)CO)C(=O)c2cc(C#CCN(C)C)cnc2O[C@@H]1CN(C)Cc1ccc(C(=O)O)cc1 -11.6% [at 1.95 µM]
O=C(Nc1ccc(Cl)c(Cl)c1)N[C@@H]1CC[C@@H](CCn2cc(C3CCCCC3)nn2)O[C@@H]1CO 30.5% [at 0.5 µM]
COc1ccccc1CNC(=O)C[C@H]1C[C@@H]2c3cc(NC(=O)NC4CCCC4)ccc3O[C@@H]2[C@@H](CO)O1 12.1%
CC(C)NC(=O)N(C)C[C@H]1Oc2cc(C#Cc3cccc(F)c3)ccc2S(=O)(=O)N([C@@H](C)CO)C[C@@H]1C 30.3%
C[C@@H]1CN([C@H](C)CO)S(=O)(=O)c2ccc(C#Cc3ccc(F)cc3)cc2O[C@@H]1CN(C)S(C)(=O)=O -24% [at 1.95 µM]
C[C@H]1CN([C@@H](C)CO)S(=O)(=O)c2ccc(C#Cc3ccccc3F)cc2O[C@@H]1CN(C)C 20.5%
C[C@H](CO)N1C[C@H](C)[C@@H](CN(C)C)Oc2cc(C#Cc3ccc(F)cc3)ccc2S1(=O)=O 18.3%
C[C@@H]1CN([C@@H](C)CO)S(=O)(=O)c2ccc(C#Cc3cccc(F)c3)cc2O[C@@H]1CN(C)C 8.04%
COc1cccc(C#Cc2ccc3c(c2)O[C@H](CN(C)C)[C@H](C)CN([C@@H](C)CO)S3(=O)=O)c1 -8.62% [at 1.95 µM]
COc1cccc(C#Cc2ccc3c(c2)O[C@H](CN(C)C)[C@@H](C)CN([C@H](C)CO)S3(=O)=O)c1 8.78%
COc1cccc(C#Cc2ccc3c(c2)O[C@@H](CN(C)C)[C@H](C)CN([C@@H](C)CO)S3(=O)=O)c1 41.9%
CCCN1C[C@@H](C)[C@@H](OC)CN(C)C(=O)c2cc(NC(=O)CC)ccc2OC[C@@H]1C 8.06%
C[C@H](CO)N1C[C@H](C)[C@H](CN(C)C(=O)Nc2cccc(F)c2)Oc2cc(C#CC3(O)CCCC3)ccc2S1(=O)=O 50.2%
Cc1ccc(-c2ccc3c(c2)O[C@H](CN(C)Cc2cccnc2)[C@@H](C)CN([C@@H](C)CO)S3(=O)=O)cc1 36.5%
CO[C@H]1CN(C)C(=O)c2ccc(NC(=O)c3cccc(F)c3)cc2OC[C@H](C)N(C(C)=O)C[C@@H]1C -20.5%
COc1ccc(S(=O)(=O)N(C)C[C@@H]2Oc3ncc(-c4ccc(F)cc4)cc3C(=O)N([C@H](C)CO)C[C@@H]2C)cc1 -7.45%
C[C@H](C(=O)N(C)C[C@H]1OCc2ccccc2-c2ccccc2C(=O)N([C@@H](C)CO)C[C@@H]1C)c1ccccc1 -4.71% [at 0.5 µM]
C[C@@H]1CN([C@H](C)CO)C(=O)c2cc(C#CCN(C)C)cnc2O[C@H]1CN(C)Cc1ccccc1F 24.5%
